# This is a sample that favours compounds with a hit; in the whole collection about 7.9% have one here.
# HCMV antiviral: qHTS Assay for inhibitors of the human cytomegalovirus (HCMV); HFF cells, HCMV-luciferase reporter, 72 h; hits give low values; activity change, negative = inhibition, % at 57.5 µM; actives 4.5% (n = 410,000); in the data active means activity change below about -60%; inconclusive means no clear call, values can overlap the other calls; inactive means above about -39%
#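 Screen run at 2 compound doses on HFFs infected with reporter HCMV, MOI 1 PFU/cell. Luciferase activity from cell lysates at 72 h post infection gave inhibition relative to buffer-only and Salinomycin wells.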
# LASV entry inh: qHTS for Inhibitors of binding or entry into cells for Lassa Virus; Lassa virus pseudotype entry inhibition, cell reporter; Potency, µM (titrated, usually from 37.9 µM), most hits filed as inhibitors; actives 1.2% (n = 300,000); AID 540256, 2011; calls by dose curve; tested in HEK293 cells; further: nearly all actives have a fitted effect of over 50% in size
# FMDV inh: High Throughput Screening for Foot and Mouth Disease Virus Antivirals; FMDV antiviral cell-based qHTS; Potency, µM (highest dose often 57.9 µM), usual class: inhibitors; actives 1.2% (n = 410,000); AID 1159524, 2015; calls by dose curve; tested in HEK293T cells; further: read-out not given here; nearly all actives have a fitted effect of over 45% in size
# HCV inh: qHTS Assay for Inhibitors of Hepatitis C Virus (HCV) | Potency, µM (titrated, usually from 41.8 µM), most hits filed as inhibitors | Huh7.5.1 HCVcc-Cre infection, luciferase reporter, 44 h | actives 3.4% (n = 340,000); active means well fitted inhibition curve with a large enough effect; inconclusive means small, poorly fitted or top-dose-only effect, or another doubt; inactive means no such curve, though single readings can be large or run the other way
#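 Reporter virus HCVcc-Cre (~0.5 moi) infects cells exposed to compound; seeding density 1,000 cells/well with 4 h settling beforehand. Luminescence, 15 sec read, taken 44 h post-infection following a 15 min RT substrate incubation.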
# Marburg entry inh: qHTS for inhibitors of binding or entry into cells for Marburg Virus. AID 540276, 2011. Potency, µM (top dose mostly 37.8 µM), usual class: inhibitors. Marburg virus pseudotyped entry inhibition, cell reporter. actives 1.8% (n = 300,000); calls by dose curve; tested in HEK293 cells
# A number is an active result; - = inactive; ? = inconclusive; . = no result given; + = active, no number; [ ] = remark or other dose.
SMILES,HCMV antiviral,LASV entry inh,FMDV inh,HCV inh,Marburg entry inh
Cc1ccc(C)c(CSCc2nc3ccccc3[nH]2)c1,-73,.,?,?,.
O=S(=O)(c1ccc2ccccc2c1)N1CCC(c2nc(-c3ccncc3)no2)CC1,-73.4,-,?,8.91µM,?
COc1ccc(/C=C/c2nc(C)c(-c3ccccc3)c(=O)[nH]2)cc1OC,-65.1,.,-,-,.
COc1cccc(Nc2sc(C(=O)c3ccc(Cl)cc3)c(N)c2C(=O)NCc2ccc(C)cc2)c1,-80,?,?,.,.
Cc1ccc(NC(=O)Nc2ccccc2)cc1[N+](=O)[O-],-,-,-,?,-
COC(=O)[C@]1(C#N)[C@H](Cc2ccccc2)C(=O)N(Cc2ccc(Cl)cc2)[C@@H]1c1ccc(OC)cc1,-,.,.,.,.
COc1ccc(C(=O)OCC(=O)c2ccc[nH]2)cc1,-,-,-,-,?
O=C(Nc1ccc(F)c(Cl)c1)C1CCN(c2ncccn2)CC1,-,-,-,.,-
c1ccc(C2NCCc3c2[nH]c2ccccc32)cc1 (configuration not stated),.,.,.,.,-
CCOC(=O)c1[nH]c2c(c1C)C(=O)CC(c1ccco1)C2 (configuration not stated),-81,.,-,?,.
Cc1nc(-c2cccc(NC(=O)c3cccs3)c2)cs1,-,-,-,?,-
Cc1ccc(-c2csc3nnc(SCC(=O)Nc4nsc(-c5ccccc5)n4)n23)cc1,?,-,?,?,-
Cc1ccc(-n2nnnc2CNC(=O)C(=O)c2c[nH]c3ccccc23)cc1C,-,.,?,.,.
Cn1c2ccc(F)cc2c2nc3ccccc3nc21,-,-,-,?,?
CCC1(c2ccccc2)NC(=O)N(CC(=O)Nc2cc(S(=O)(=O)N3CCCCCC3)ccc2OC)C1=O (configuration not stated),-,?,-,14µM,?
Cc1ccc(Nc2cc(C)nc(NCc3ccccc3)n2)cc1,-83,26µM,-,10µM,8.2µM
O=C(NCC1Cc2cccc(-c3cccnc3)c2O1)c1cc(-c2ccccc2)n[nH]1 (configuration not stated),.,.,-,.,.
CCOC(=O)N1CCC(NC(=O)c2ccc(N3CCC4(CC3)OCCO4)c([N+](=O)[O-])c2)CC1,-,?,25.1µM,-,?
O=c1c2cnn(-c3ccc(F)cc3)c2ncn1Cc1cccc(Cl)c1,-,?,-,.,?
COc1ccc(C)cc1NC(=O)Nc1cccc(-c2noc(C)n2)c1,-,-,-,.,.
CCOC(=O)c1c(CC(C)C)csc1NC(=O)COC(=O)c1cc(OC)c(OC)cc1[N+](=O)[O-],-71,.,-,-,-
CCOC(=O)/C=C/[C@H]1CC(c2ccccc2)(c2ccccc2)CO1,?,.,?,-,.
O=C1C(=Cc2ccc(F)cc2)CCc2ccccc21,-,.,-,.,.
N[C@@H]1CC[C@@]23CCCN2C(=O)CCC[C@H]3[C@H]1Cc1ccccc1,-,.,.,.,.
CCc1ccc2oc(C(=O)N3CCN(c4ccc(OC)cc4)CC3)cc(=O)c2c1,-63,?,?,?,?
SMILES,HCMV antiviral,LASV entry inh,FMDV inh,HCV inh,Marburg entry inh
COc1cc(OC)cc(C(=O)N[C@H](C(=O)Nc2cc(C)cc(C)c2)C(C)C)c1,-75.7,-,-,?,-
Cc1ccc(S(=O)(=O)c2nc(S(=O)(=O)c3ccc(C)cc3)c(N3CCN(CCO)CC3)s2)cc1,-107.5,.,-,?,.
N#Cc1c(NCCCO)nc(-c2ccco2)c2c1CCCC2,-,-,-,10µM,-
CC(CC(=O)Nc1ccc2c(c1)c(=O)n(C)n2Cc1ccc(Cl)cc1)C(F)(F)F (configuration not stated),-72,.,-,.,.
Cn1cc(C(=O)c2ccc(Cl)cc2)cc1-c1nc2ccccc2n1C,-69.1,?,15.8µM,25.1µM,?
Nc1c(C(=O)OC2CCCCC2)c2nc3ccccc3nc2n1CC1CCCO1 (configuration not stated),-,-,-,10µM,?
C[C@@H](C(=O)NCCc1ccccc1F)N1C(=O)N2CCc3c([nH]c4ccccc34)[C@@]2(C)C1=O,-,.,-,6.3µM,.
CN1C(=O)C[C@@H](N2CCN(c3ccc(Cl)c(Cl)c3)CC2)C1=O,.,.,.,.,-
Cc1cccc(Nc2ccccc2C(=O)O)c1C,-63.0,?,-,-[8.37 µM],-
OCCCn1c(C2CCCN2c2nc(-c3ccc(Cl)cc3)cs2)nc2cc(C(F)(F)F)ccc21 (configuration not stated),-66,.,-,?,.
O=C(CN(c1ccccc1)S(=O)(=O)c1ccccc1)NCCSc1nc2ccccc2s1,-,-,22µM,-,?
COCCCNC(=O)c1sc2ncn(CC(=O)Nc3ccc(C)c(Cl)c3)c(=O)c2c1C,-,-,-,?,-
O=S(=O)(c1ccccc1)N1CCN(CC2CC3C=CC2C3)CC1 (configuration not stated),-102.0,.,-,-,.
COc1ccc(OCC(=O)N2CCN(c3nnc(-c4ccccc4)c4ccccc34)CC2)cc1,-,?,?,17.8µM,?
Cc1ccc(OCCCC(=O)Nc2ccc(Cl)c(S(=O)(=O)N3CCOCC3)c2)cc1,-,.,?,7.08µM,.
COCCN(C)C(=O)c1cnn(-c2nccc(-c3cc(OC)ccc3OC)n2)c1C,.,.,-,.,.
CCc1ccc(C(=O)c2cn(CC(=O)Nc3ccc4c(c3)OCCO4)c3ccc(CC)cc3c2=O)cc1,-,-,-,.,-
CCc1ccc(S(=O)(=O)Nc2ccc3oc(C)c(C(=O)OCCOC)c3c2)cc1,-,-,-,.,-
O=S(=O)(CC(CN1CCCCC1)N1CCCCC1)c1ccc2ccccc2c1 (configuration not stated),-73,?,?,-,3.5µM
COc1cc(C(=O)N2CCN(CC(O)COc3ccccc3)CC2)cc(OC)c1OC (configuration not stated),-,-,-,-,-
Cc1ccc(C(=O)N2CCCC(Nc3ccc(C(C)C)cc3)C2)cn1 (configuration not stated),-,.,-,-,.
Cc1cccc(-n2cc(CN(C)Cc3nccn3C)c(-c3cccc(F)c3)n2)c1,-,.,-,?,.
Cn1c(-c2ccc3ccccc3n2)[n+](C)c2ccccc21,-72,-,-,?,-
Cc1nc2nc(SCC(=O)NCCCN3CCCCCC3)nn2c(C)c1Cc1ccccc1Cl,+,.,-,?,.
COc1cccc(NC(=O)CN(C)C(=O)CC(NC(=O)c2ccccc2Cl)c2ccccc2)c1 (configuration not stated),-,.,-,-,.
SMILES,HCMV antiviral,LASV entry inh,FMDV inh,HCV inh,Marburg entry inh
CC1(C)Cc2c(c(N3CCOCC3)nc3sc4c(NCc5ccccc5)nnnc4c23)CS1,?,?,-,-,-
Cc1ccc(NC(=O)c2cnccn2)c(OC(F)F)c1,-,-,-,12.6µM,-
Cc1nn(CC(=O)Nc2cccc(Cl)c2)c(=O)c2cc(-c3ccccc3)nn12,-,.,-,-,.
COc1ccc(C(=O)NNC(=O)c2ccccn2)cc1,-83.6,?,1.78µM,-,?
COCCn1c(=NC(=O)c2cc(-c3cccs3)nc3ccccc23)sc2cc(S(N)(=O)=O)ccc21,-,?,-,10µM,9.2µM
CC(=O)c1c(N2CCN(c3ccc(F)cc3)CC2)nc(=S)n(Cc2ccccc2)c1C,-68,-,?,?,?
Cc1cccc(N2CCN(CC(O)COc3ccccc3)CC2)c1 (configuration not stated),-,-,-,-,?
CCNC(=S)N/N=C(\C)c1ccc(N2CCOCC2)cc1,-,?,-,?,-

# Screening results (PubChem)
